CHRM1 antagonist: blocks human M1 muscarinic receptor. 360,000 compounds, 1.3% hits. P11229. CHO-K1 hM1, Fluo-8 calcium fluorescence, ACh EC80 antagonist. inhibition, % at 3 µM. AID 588852;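 active = percent inhibition above its own plate's cutoff, namely the mean of that plate's compound wells plus 3 SD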;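 also: peak over basal fluorescence ratio during 140 s after agonist addition; 0% = ACh EC80 plus DMSO and 100% = DMSO alone without agonist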
ATG4B inh: blocks human ATG4B protease cleavage of LC3 substrate; Q9Y4P1; ATG4B cleavage of LC3-PLA2, NBD-HPC fluorescence, 1 h; inhibition, % at 8.33 µM; 340,000 compounds, 0.51% hits; in the data active = inhibition above about 40%
Target sequence (Q9Y4P1 whole entry, looked up): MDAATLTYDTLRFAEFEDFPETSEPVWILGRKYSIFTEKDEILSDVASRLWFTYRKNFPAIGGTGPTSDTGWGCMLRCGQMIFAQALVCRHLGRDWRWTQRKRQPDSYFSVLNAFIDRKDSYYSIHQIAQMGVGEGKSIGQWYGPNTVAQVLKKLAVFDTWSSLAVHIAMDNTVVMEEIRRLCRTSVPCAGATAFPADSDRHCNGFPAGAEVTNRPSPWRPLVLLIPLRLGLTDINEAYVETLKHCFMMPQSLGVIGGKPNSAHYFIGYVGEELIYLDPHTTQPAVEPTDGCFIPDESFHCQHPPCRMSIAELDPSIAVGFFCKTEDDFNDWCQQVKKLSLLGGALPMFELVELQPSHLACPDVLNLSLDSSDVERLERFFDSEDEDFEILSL
Myeloid diff MLP: promotes myeloid progenitor differentiation; ER-HoxA9 myeloid progenitors, lysozyme-GFP differentiation, flow cytometry; calls only at 10 µM; 360,000 compounds, 1% hits; AID 624256;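 active = normalized GFP-positive differentiation at or above the plate's own cutoff, the solvent-only control mean plus 3 SD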;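 also: cells exposed to compound for four days before flow analysis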
SKN-1 block: inhibitors of C. elegans SKN-1; 360,000 compounds, 0.49% hits; C. elegans VP596 Pgst-4::GFP/RFP ratio, acrylamide-induced, 24 h; inhibition, % at 21.8 µM; AID 624304;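 active = interference check ratio from 0.5 to 1.5 plus GFP to RFP signal ratio inhibition reaching or exceeding a fixed threshold, cut at about 30% in these data, passing the limit was not always enough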
CHRM1 PAM: human CHRM1 positive allosteric modulation. CHO-K1 hM1, Fluo-8 calcium fluorescence, ACh EC20; 0% = ACh EC20, 100% = maximal ACh. P11229. 360,000 compounds, 0.088% hits. AID 588819. activation, % at 3 µM; in the data active = activation above about 19%, passing the limit was not always enough
M1 ag: human M1 muscarinic receptor agonism. CHO-K1 hM1, Fluo-8 calcium fluorescence, agonist mode; 0% DMSO, 100% acetylcholine EC100. activation, % at 3 µM. 360,000 compounds, 0.33% hits. AID 588814;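 active = activation above the run's mean compound activation plus 3 SD, cut at about 16% in these data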;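 also: peak over basal fluorescence ratio within a 140 s kinetic read after compound addition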
Myeloid diff: compounds promoting myeloid differentiation. shares compounds with Myeloid diff MLP. 2,300 compounds, 2% hits. calls only. ER-HoxA9 myeloid progenitors, GFP/Mac1 double-positive flow;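 active = share of green or green-and-red cells above 9 and 9% in run 1 or 4 and 3% in run 2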
GFP autofluor: compound fluorescence in myeloid differentiation counter-screen; ER-HoxA9 myeloid progenitors, no estrogen, GFP autofluorescence flow cytometry; vehicle wells 0%, positive control 100%; 2,300 compounds, 7.4% hits; fluorescence response, % (test concentration not listed); shares compounds with Myeloid diff MLP;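 active = over 5% cells positive for green fluorescent reporter, or over 2% positive for both it and APC stain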;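 also: range taken on the double positive population between DMSO and positive control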
* marks the source's active call; other numbers are inactive results; i = inactive; nt = not tested or not shown; + = active, no number. A selection: hits, their analogues and other compounds. The true share with any hit is near 3.5%.

SMILES	CHRM1 antagonist	ATG4B inh	Myeloid diff MLP	SKN-1 block	CHRM1 PAM	M1 ag	Myeloid diff	GFP autofluor
O=C1NC(=O)N(c2ccc(F)cc2)C(=O)/C1=C/c1ccc(N2CCOCC2)cc1	-8	-9	i	18	6	-3	nt	nt
OC(c1ccccc1)(c1ccccc1)c1ccncc1	0	-9	+	-6	8	-9	i	1
Cc1ccc2c(c1)C(c1ccccc1)=NCC(=O)N2C	-1	2	i	-4	8	-3	nt	nt
O=c1[nH]c(=O)n(-c2ccccc2)c(O)c1/C=C/C=Nc1ccccc1	-1	-6	i	3	3	-1	nt	nt
O=c1[nH]c(=S)n(-c2ccccc2F)c(O)c1C=NCCN1CCNCC1	-4	0	i	18	-2	-11	nt	nt
COC(=O)C1=C(c2ccc(OC(F)(F)F)cc2)C[C@@H]2CC[C@H]1N2C(=O)NC1CCCCC1	-5	-6	i	-8	14	-1	i	0
COC(=O)C1=C(c2ccc(F)cc2OCc2ccccc2)C[C@@H]2CC[C@H]1N2C(=O)NCCOc1ccccc1Cl	-9	4	i	-11	10	-1	nt	nt
CN(C)CCN(C(=O)COc1ccc(Cl)cc1)c1nc2cc3c(cc2s1)OCO3	-15	-6	i	0	16	0	nt	nt
COc1ccc(CC(=O)N2CCN(C)CC2)cc1	-23	0	i	7	13	3	i	0
O=C(CCC(=O)N1CC2C[C@@H](C1)Cn1c2cccc1=O)NCCc1ccccc1F	-19	-9	i	7	11	-3	i	0
CSc1ccc(C(=O)C2CCCN(Cc3cnc(SC)nc3)C2)cc1 (stereo not given)	-1	-7	i	1	-11	-10	nt	nt
CCOC(=O)[C@]12Cc3ccccc3[C@H]1N(Cc1ccccc1)C(=O)c1ccccc12	7	7	i	-5	-1	-9	nt	nt
COc1ccc2c(c1)C(c1ccc(N(CCCl)CCCl)cc1)=NCC2	9	11	i	3	-19	0	nt	nt
CC(=O)Nc1ccc([As](=O)(O)c2ccc([N+](=O)[O-])cc2)cc1	10	-1	i	-9	-4	-3	i	0
CC(=O)N1N=C2C3CCN(CC3)C2C1c1ccc(F)cc1 (stereo not given)	-13	-4	i	-2	11	-4	nt	nt
COCC(=O)N1Cc2ccccc2-n2nncc2C1	-17	0	i	9	10	-6	nt	nt
O=C(Cc1cc(=O)oc2cc(O)ccc12)NN=Cc1ccc(N(CCCl)CCCl)cc1	-11	-1	i	3	14	0	i	0
C=C1C2[C@H](OC(C)=O)[C@@H]3CC(=O)[C@]4(C)OC[C@@]3(C)[C@@]4(O)[C@@H](OC(C)=O)[C@H](OC(C)=O)[C@@]2(COC(=O)c2ccccc2)[C@@H](OC(C)=O)C[C@@H]1O (stereo not given in full)	8	-8	i	10	1	-2	i	1
CCOC(=O)C1CCCN(c2ccc([N+](=O)[O-])c3nonc23)C1 (stereo not given)	70*	-29	+	77	-27	298*	i	58*
CCCCNc1ccncc1S(=O)(=O)NC(=O)NC(C)C	-12	2	i	10	3	-2	nt	nt
O=C(NCNC(=O)NC1C(=O)NC(=O)N1CO)NC1C(=O)NC(=O)N1CO (stereo not given)	-32	3	i	-2	4	1	nt	nt
Cc1cccc(C)c1-n1nnnc1C(c1cccs1)N1CCC2(CC1)C(=O)NCN2c1ccccc1 (stereo not given)	-14	nt	i	1	2	-1	nt	nt
O=C(NN=Cc1ccc(N(CCCl)CCCl)cc1)c1cc(=O)[nH]c(=O)[nH]1	-16	-3	i	28	11	-3	nt	nt
COC(=O)C1=C(c2cc3ccccc3s2)C[C@@H]2CC[C@H]1N2C(=O)N1CCOCC1	-13	2	i	-1	11	-2	i	0
Cc1ccc(-n2c(O)c(/C=C/C=Nc3ccccc3)c(=O)[nH]c2=O)cc1	10	0	i	9	0	-2	i	5
SMILES	CHRM1 antagonist	ATG4B inh	Myeloid diff MLP	SKN-1 block	CHRM1 PAM	M1 ag	Myeloid diff	GFP autofluor
CCCCCCC(=O)N/N=C/c1c(O)n(C(C)CC)c(=S)[nH]c1=O (stereo not given)	-3	-2	i	5	2	-5	i	0
CC12CCC(=O)CC1CCC1C2C(=O)CC2(C)C1CCC2(C)O (stereo not given)	-5	-9	i	-4	2	-8	nt	nt
O=c1[nH]c(=O)n(C2CCCCC2)c(O)c1/C=C/C=Nc1ccccc1	1	-3	+	53	-2	18*	i	7.5*
CC(=O)c1ccc(OC(NC(=O)c2ccco2)C(Cl)(Cl)Cl)cc1 (stereo not given)	-9	-1	+	-12	3	-2	i	0
CS(=O)(=O)c1ccc(C2=C(CNC(=O)c3ccncc3)[C@H]3CC[C@@H](C2)N3Cc2ccccc2)cc1	8	nt	i	10	-8	-11	nt	nt
Cc1nc2ccc(Cl)cc2c(=O)n1-c1cccc(Cl)c1	-7	2	i	6	10	-3	nt	nt
CCOC(=O)C(C)Oc1cc(C)cc2oc(=O)c3c(c12)CCCC3 (stereo not given)	14	12	i	18	-8	-14	i	0
COc1ccc(C(=O)CC(c2ccc3c(c2)OCO3)c2c(O)c3ccccc3oc2=O)cc1OC (stereo not given)	-7	nt	i	2	6	-2	nt	nt
C=CCn1c(O)c(C=NCCCOc2ccc(CC)cc2)c(=O)[nH]c1=S	-14	-6	+	28	7	-2	i	0
O=C1NC(=O)N(Cc2ccccc2)C(=O)/C1=C/C=C/c1ccco1	-3	-9	i	8	2	3	i	0
O=C1NC(=O)N(CCC2=CCCCC2)C(=O)/C1=C\c1cccs1	-8	5	i	-8	8	-4	i	1
COc1cc2c(cc1OC)C1C(=O)c3ccc4c(c3OC1CO2)CC(C(C)C)O4 (stereo not given)	23	1	i	-33	1	11	nt	nt
O=C(/C=C/c1ccccc1)c1c(O)n(CCc2ccccc2)c(=O)[nH]c1=O	-4	-4	+	11	1	-6	i	0
O=c1[nH]c2ccccc2n1C1CCN(Cc2ccc(-c3nc4ccccc4nc3-c3ccccc3)cc2)CC1	nt	nt	i	-5	nt	nt	nt	nt
CCCCCN1C(=O)c2ccccc2[C@@]2(C(=O)OCC)Cc3cc(OC)ccc3[C@@H]12	nt	nt	+	7	nt	nt	i	0

Compound activity (PubChem BioAssay)
